Compound activity: PubChem, National Center for Advancing Translational Sciences (NCATS)
SMN2 splice enh – enhancers of SMN2 splice variant expression; HEK293 SMN2-luciferase splicing reporter, luminescence, 30-36 h; Potency, µM (highest dose often 46.1 µM), hits mostly activators; 210,000 tested, 2.8% active; further: nearly all actives have a fitted effect of over 55% in size
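HEK293 cells carry an SMN2 minigene-luciferase reporter in which exon 7 inclusion puts luciferase in frame. Cells were seeded at 2000 cells/well, attached for 10-12 hours, then exposed to compounds for 30-36 hours at 37C before ONE-Glo luminescence.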
ELG1 genotox – induces genotoxicity in HEK293T cells with luciferase-tagged ELG1 | Potency, µM (doses to about 46 µM), usual class: activators | HEK293T ELG1-luciferase reporter, luminescence, 16 h | AID 504466 | 330,000 tested, 1.3% active; further: nearly all actives have a fitted effect of over 60% in size
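HEK293T cells expressing luciferase-tagged ELG1 were treated with compound or DMSO for 16 hr at 37°C. Luciferase activity was then read after 30 min with ONE-Glo at room temperature; rising signal flags genetic stress.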
Rab9 promoter act – activates the Rab9 promoter | Huh7 Rab9 promoter-luciferase reporter, luminescence, 24 h | Potency, µM (doses to about 9.22 µM), hits mostly activators | 320,000 tested, 2.8% active; further: nearly all actives have a fitted effect of over 60% in size
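Luminescence read-out: Huh7 cells stably expressing Rab9-luciferase, treated 24 h with compound at 37 °C, then lysed with luciferase reagent for 10 min at ambient before reading.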
FLuc modulator – inhibits or activates purified firefly luciferase, miR-21 counter-screen. P08659. purified FLuc, Km substrates, luminescence inhibition. Potency, µM (titrated, usually from 57.5 µM), usual class: inhibitors. 360,000 tested, 6.9% active. AID 588342; further: nearly all actives have a fitted effect of over 55% in size
Target sequence (P08659 whole entry, looked up): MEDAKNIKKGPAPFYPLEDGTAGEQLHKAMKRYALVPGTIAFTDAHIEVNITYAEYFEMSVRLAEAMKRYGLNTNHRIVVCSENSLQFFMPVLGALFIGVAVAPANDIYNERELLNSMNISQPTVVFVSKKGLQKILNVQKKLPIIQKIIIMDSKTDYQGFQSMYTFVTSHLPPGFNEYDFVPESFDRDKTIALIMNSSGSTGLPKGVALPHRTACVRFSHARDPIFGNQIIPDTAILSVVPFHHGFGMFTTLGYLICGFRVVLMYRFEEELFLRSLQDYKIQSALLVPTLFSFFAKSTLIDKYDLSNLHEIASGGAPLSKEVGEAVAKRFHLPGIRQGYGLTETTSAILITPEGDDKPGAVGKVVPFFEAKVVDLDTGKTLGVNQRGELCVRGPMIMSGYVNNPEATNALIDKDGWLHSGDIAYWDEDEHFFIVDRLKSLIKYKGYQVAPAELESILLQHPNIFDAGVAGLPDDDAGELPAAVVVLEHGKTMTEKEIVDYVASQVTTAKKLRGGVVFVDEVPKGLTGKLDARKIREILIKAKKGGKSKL
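Purified P. pyralis luciferase (10nM final) with 10uM D-luciferin and 10uM ATP (Km levels) in 50mM Tris acetate pH 7.5, 10mM Mg acetate, 0.01% Tween-20, 0.05% BSA; qHTS 6-point titration, ~60 µM downward; luminescence read.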
NPC1 prom act – NPC1 promoter activation. Huh7 NPC1 promoter luciferase reporter, 24 h. Potency, µM (series often up to 9.22 µM), usual class: activators. 320,000 tested, 2.4% active. AID 485313; further: nearly all actives have a fitted effect of over 60% in size
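Stably transfected Huh7 (NPC1 promoter→luciferase), 1500 cells/well in Opti-MEM + 10% FBS, 2 h settle, then compound 24 h at 37 °C. Luminescence after 10 min with Amplite reagent.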
Numbers stand for hits; - = inactive; ? = inconclusive; . = no result shown. Only some compounds are listed: those with a hit (about 7.5% of all), similar ones and a draw of the others. The call rests on the fitted dose curve; in most records, active means well fitted curve in the direction sought with a large enough effect; inconclusive means small, poorly fitted or top-dose-only effect, or another doubt; inactive means no such curve, though single readings can be large; an effect the other way counts as inactive or inconclusive.

SMILES	SMN2 splice enh	ELG1 genotox	Rab9 promoter act	FLuc modulator	NPC1 prom act
O=C(Nc1cccc2c1C(=O)NC2=O)c1ccccc1[N+](=O)[O-]	.	-	-	-	-
Cc1ccc(O)c(-c2cc(C(=O)Nc3cccnc3)[nH]n2)c1	.	?	2.24µM	5.36µM	2.82µM
CSc1n[nH]c(NC2=CC(=O)CCC2)n1	.	-	-	-	-
Cc1ccc(Sc2ncccc2C(=O)O)cc1C	.	-	-	-	-
Oc1ccc(N=Cc2ccc(-c3cccs3)s2)cc1	-	-	-	8.49µM	-
COc1ccc2nc(NC(=O)CCn3cccc3)sc2c1	-	-	-	-	?
CCS(=O)(=O)CCn1c([N+](=O)[O-])cnc1C	-	-	-	-	-
Cc1nc2c(C(=O)Nc3ccc(N4CCCC(O)C4)cc3)snc2c(=O)[nH]1 (centres undefined)	.	-	-	3.01µM	-
COc1ccc(Cl)c2c1[nH]c1nc(SCc3cccnc3)nnc12	-	-	-	-	-
COc1ccc(NC(=O)c2ccco2)cc1NC(=O)c1c(OC)cccc1OC	-	-	-	15µM	-
COc1cccc(C(=O)Nc2nnc(-c3ccc(Cl)cc3)o2)c1	.	-	-	?	-
Cc1c(C(=O)C(=O)NCCCn2ccnc2)c2ccccc2n1C	-	-	-	-	-
COc1ccc(C(=O)N/N=C/c2cccc3cccnc23)cc1	-	-	-	7.6µM	-
Cc1cc(/C=C(\C#N)C(=O)NCc2ccco2)c(C)n1C1CCCC1	-	?	?	6.01µM	?
NC(=O)c1c(NC(=O)c2cccc(N3C(=O)CCC3=O)c2)sc2c1CCCCC2	.	-	?	0.953µM	-
COc1cccc(/C=C/C(=O)c2ccc3c(c2)OCO3)c1OC	.	?	-	0.95µM	-
Cn1c(CN2CCOCC2)nnc1SCc1cccc(F)c1	-	-	-	-	-
COc1ccc2[nH]c(=O)c(CN(C(=O)C3CCCO3)c3ccc(C)c(C)c3)cc2c1 (centres undefined)	.	-	-	-	-
COc1ccc(CN(C)CC2CCCN(CCc3ccccc3C)C2)cc1O (centres undefined)	.	-	-	-	-
Cc1ccc(C)c(N(CC(=O)NC2CCCC2)C(=O)CNC(=O)c2cccs2)c1	.	-	-	-	-
O=C(c1ccc(F)cc1F)N1CCCN(c2nc(-c3ccccc3)ns2)CC1	.	-	-	-	-
COC(=O)c1cc(-c2ccc(Br)cc2)on1	-	-	-	8.5µM	-
COc1ccc(CCNC(=O)COC(=O)c2sc(C)nc2C)cc1	.	-	-	.	-
CC(=O)c1sc(NC(=O)c2ccc(F)c(F)c2)nc1C	-	16.4µM	3.16µM	?	?
COc1ccccc1N1CCN(c2csc3ccccc3c2=O)CC1	.	.	.	10.7µM	.
SMILES	SMN2 splice enh	ELG1 genotox	Rab9 promoter act	FLuc modulator	NPC1 prom act
CCC(Cc1ccccc1)NC(=O)/C=C/c1ccco1 (centres undefined)	.	-	-	-	-
CCOc1cccc2cc(-c3nc(-c4ccccc4C)no3)c(=O)oc12	.	.	.	0.54µM	.
CCN(CC)c1ccc(NC(=O)Nc2cccc(C(C)=O)c2)cc1	-	.	.	1.69µM	.
Cc1[nH]c(=S)c(C#N)c(C)c1CCC#N	.	-	-	-	-
CC1CCCC2(C1)NC(=S)c1c(sc3c1CCCC3)N2 (centres undefined)	-	-	-	24µM	-
COc1ccc(C(=O)Nc2nnc(SCC(=O)NCc3ccco3)s2)c(OC)c1	.	0.52µM	0.32µM	0.67µM	0.28µM
O=C1c2cccnc2C(=O)N1c1cccc(-c2nc3ccccc3o2)c1	-	-	-	3.79µM	-
COc1ccc(NC(=S)Nc2cc(C)ccn2)c(OC)c1	11µM	?	?	2.7µM	?
Cc1cc(C(F)(F)F)c(C#N)c(SCC(=O)Nc2nc3ccccc3s2)n1	-	0.231µM	0.398µM	1.2µM	1.26µM
COc1ccc(-c2cc(C(=O)Nc3nc4c(C)cccc4s3)c3ccccc3n2)cc1OC	-	-	-	10.7µM	-
O=C(CNCCO)N1CCc2ccccc21	-	-	-	-	-
CCOc1ccc(/C=C(\C#N)C(=O)Nc2ccccn2)cc1	.	-	-	3.38µM	-
NNC(=O)CNC(=O)c1ccc(F)cc1	-	-	-	-	-
O=C(c1ccccc1)c1c[nH]c2cc3c(cc2c1=O)OCO3	-	-	-	-	-
COC(=O)Cc1c(C)c2ccc(OC(=O)c3ccco3)cc2oc1=O	-	-	-	17µM	-
CN(C(=O)c1cc2sccc2n1C)C1CCCCC1	13µM	?	3.2µM	13µM	4µM
